According to PubChem BioAssay (NCATS):
Values without a mark were called inactive. Inconclusive results are not listed. Where a call stands in place of a potency, no number is given. Activity calls are given as the source filed them. Calls come from the whole dose curve; as a rule, active = well fitted curve in the direction sought with a large enough effect; inconclusive = small, poorly fitted or top-dose-only effect, or another doubt; inactive = no such curve, though single readings can be large; an effect the other way counts as inactive or inconclusive.

What was measured:
CP192 = assay: qHTS profiling for inhibitors of Plasmodium falciparum proliferation (AID 504749); note: nearly all actives have a fitted effect of over 60% in size; note: potency is the fitted concentration of half-maximal effect; conditions: P. falciparum in erythrocytes, SYBR Green DNA, 72 h; series mostly up to 28.7 µM
How it was run: (§1)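 Parasite proliferation within erythrocytes, 72 h exposure. Endpoint: SYBR Green I fluorescence after overnight lysis at room temperature. Controls: 0.29 uM artemisinin, DMSO.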

CP266 = assay: as above; conditions: P. falciparum in erythrocytes, SYBR Green DNA, 72 h; series mostly up to 28.7 µM
How it was run: as §1

CP268 = assay: as above; conditions: P. falciparum in erythrocytes, SYBR Green DNA, 72 h; series mostly up to 28.7 µM
How it was run: as §1

CP269 = assay: as above; conditions: P. falciparum in erythrocytes, SYBR Green DNA, 72 h; series mostly up to 28.7 µM
How it was run: as §1

CP329 = assay: as above; conditions: P. falciparum in erythrocytes, SYBR Green DNA, 72 h; series mostly up to 28.7 µM
How it was run: as §1

[1] = biological target: Ubiquitin carboxyl-terminal hydrolase 1 (Homo sapiens) (UniProt O94782); assay: Inhibitors of USP1/UAF1: Pilot qHTS (AID 504865);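 note: rhodamine fluorescence freed from ubiquitin-rhodamine substrate followed over time; top concentration of the series differs between compounds; nearly all actives have a fitted effect of over 35% in size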
Ubiquitin carboxyl-terminal hydrolase 1 (Homo sapiens), sequence (O94782 whole entry, looked up): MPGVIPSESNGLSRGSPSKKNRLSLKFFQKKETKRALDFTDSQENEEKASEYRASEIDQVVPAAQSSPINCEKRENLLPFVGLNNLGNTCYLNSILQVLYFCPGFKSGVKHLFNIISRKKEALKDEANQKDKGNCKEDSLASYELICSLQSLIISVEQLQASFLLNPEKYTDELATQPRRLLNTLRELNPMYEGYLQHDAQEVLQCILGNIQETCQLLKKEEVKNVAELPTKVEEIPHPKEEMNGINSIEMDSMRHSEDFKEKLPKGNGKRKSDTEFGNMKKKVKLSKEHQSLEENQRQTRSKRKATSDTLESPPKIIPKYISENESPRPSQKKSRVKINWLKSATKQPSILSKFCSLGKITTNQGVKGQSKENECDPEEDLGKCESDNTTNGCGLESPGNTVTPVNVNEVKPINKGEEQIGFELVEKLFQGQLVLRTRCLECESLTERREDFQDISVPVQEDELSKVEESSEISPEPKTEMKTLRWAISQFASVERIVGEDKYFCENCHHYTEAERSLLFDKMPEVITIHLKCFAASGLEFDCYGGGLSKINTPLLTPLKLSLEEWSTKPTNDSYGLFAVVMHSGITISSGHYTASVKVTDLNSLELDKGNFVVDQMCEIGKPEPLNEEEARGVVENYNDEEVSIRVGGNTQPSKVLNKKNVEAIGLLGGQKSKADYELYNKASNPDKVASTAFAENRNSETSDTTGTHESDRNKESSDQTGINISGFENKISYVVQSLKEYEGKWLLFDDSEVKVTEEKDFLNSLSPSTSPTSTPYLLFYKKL
How it was run: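 Kinetic fluorescence assay: 1nM USP1/UAF1, 15 min compound preincubation, then 150nM Ub-Rho; 480/540 nm.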

CP203 = assay: qHTS profiling for inhibitors of Plasmodium falciparum proliferation (AID 504749); note: nearly all actives have a fitted effect of over 60% in size; note: potency is the fitted concentration of half-maximal effect; conditions: P. falciparum in erythrocytes, SYBR Green DNA, 72 h; series mostly up to 28.7 µM
How it was run: as §1

CP297 = assay: as above; conditions: P. falciparum in erythrocytes, SYBR Green DNA, 72 h; series mostly up to 28.7 µM
How it was run: as §1

DIV14 = assay: as above; conditions: P. falciparum in erythrocytes, SYBR Green DNA, 72 h; series mostly up to 28.7 µM
How it was run: as §1

DIV17 = assay: as above; conditions: P. falciparum in erythrocytes, SYBR Green DNA, 72 h; series mostly up to 28.7 µM
How it was run: as §1

DIV30 = assay: as above; conditions: P. falciparum in erythrocytes, SYBR Green DNA, 72 h; series mostly up to 28.7 µM
How it was run: as §1

PC26 = assay: as above; conditions: P. falciparum in erythrocytes, SYBR Green DNA, 72 h; series mostly up to 28.7 µM
How it was run: as §1

W2 = assay: as above; conditions: P. falciparum in erythrocytes, SYBR Green DNA, 72 h; series mostly up to 28.7 µM
How it was run: as §1

[2] = biological target: Cytochrome P450 3A4 (Homo sapiens) (UniProt P08684); assay: qHTS Assay for Inhibitors and Substrates of Cytochrome P450 3A4 (AID 884); note: nearly all actives have a fitted effect of over 50% in size; note: potency is the fitted concentration of half-maximal effect
Cytochrome P450 3A4 (Homo sapiens), sequence (P08684 whole entry, looked up): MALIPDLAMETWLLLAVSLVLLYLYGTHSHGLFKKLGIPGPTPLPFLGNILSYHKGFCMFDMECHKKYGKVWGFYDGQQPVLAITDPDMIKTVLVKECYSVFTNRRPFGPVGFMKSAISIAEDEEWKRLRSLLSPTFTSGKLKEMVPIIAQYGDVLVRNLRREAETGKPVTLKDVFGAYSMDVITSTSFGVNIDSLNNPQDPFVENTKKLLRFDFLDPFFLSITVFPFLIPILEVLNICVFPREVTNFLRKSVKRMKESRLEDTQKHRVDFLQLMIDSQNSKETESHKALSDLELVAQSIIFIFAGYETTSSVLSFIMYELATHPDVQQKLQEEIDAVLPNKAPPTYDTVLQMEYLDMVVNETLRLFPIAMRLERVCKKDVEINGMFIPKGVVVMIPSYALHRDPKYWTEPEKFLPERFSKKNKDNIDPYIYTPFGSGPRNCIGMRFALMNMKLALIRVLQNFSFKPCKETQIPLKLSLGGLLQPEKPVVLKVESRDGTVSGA
How it was run: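 20 nM human CYP3A4 with 25 uM Luciferin-PPXE (at KM) in 200 mM KPO4, preincubated 10 min with compound; NADPH regeneration started a 60 min RT reaction. Luciferin detected by luminescence, normalized to 57 uM ketoconazole as full inhibition.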

[3] = Primary qHTS for inhibitors of nuclear receptor binding SET domain protein 2 (NSD2) in an isogenic RCH-ACV NSD2 p.E1099K mutant (9B) (AID 1645876); note: potency is the fitted concentration of half-maximal effect; nearly all actives have a fitted effect of over 70% in size
[4] = Primary qHTS for inhibitors of nuclear receptor binding SET domain protein 2 (NSD2) in an RCH-ACV wild type WT cells (2C) (AID 1645877); note: potency is the fitted concentration of half-maximal effect; nearly all actives have a fitted effect of over 70% in size
[5] = qHTS assay to identify inhibitors of the type 1 interferon - major histocompatibility complex class I in skeletal muscle: Counter screen cell viability and HiBit confirmation (AID 1347412); conditions: iHSKM muscle cells + IFN-b, HiBiT or CellTiter-Glo, 24 h; for activity change, negative = inhibition: at 45.9 µM (top of the series); note: potency is the fitted concentration of half-maximal effect; for all read-outs here: nearly all actives have a fitted effect of over 60% in size
How it was run: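 Myoblasts (C25cl48, HLA-B HiBiT) seeded in medium without dexamethasone, IFN-b 4 ng/ml added except unstimulated columns; 1 hr later compounds pinned (12-pt 1:3, top 46 uM final). Incubated 24 hrs, lysed 10 min, luminescence measured.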

[6] = biological target: DNA dC->dU-editing enzyme APOBEC-3G (Homo sapiens) (UniProt Q9HC16); assay: qHTS for inhibitors of Vif-A3G interactions: Validation (AID 588379)
DNA dC->dU-editing enzyme APOBEC-3G (Homo sapiens), sequence (Q9HC16 whole entry, looked up): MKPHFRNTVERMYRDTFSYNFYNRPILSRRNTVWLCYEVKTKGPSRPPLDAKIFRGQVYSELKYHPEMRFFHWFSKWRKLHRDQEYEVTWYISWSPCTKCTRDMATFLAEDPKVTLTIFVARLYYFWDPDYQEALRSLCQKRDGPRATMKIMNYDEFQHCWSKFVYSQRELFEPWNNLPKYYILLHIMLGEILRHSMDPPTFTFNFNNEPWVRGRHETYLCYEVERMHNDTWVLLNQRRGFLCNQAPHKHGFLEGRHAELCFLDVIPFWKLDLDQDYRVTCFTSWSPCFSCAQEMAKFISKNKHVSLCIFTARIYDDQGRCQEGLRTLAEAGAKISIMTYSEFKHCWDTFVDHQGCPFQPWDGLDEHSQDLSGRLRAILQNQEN
How it was run: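 HeLa cells stably expressing Vif and A3G-eYFP, 700 cells/well, incubated overnight at 37 deg C, then exposed to compound overnight at 37 deg C. Inhibition of Vif-mediated degradation read as increased yellow fluorescence (Ex 488/Em 500-530) by laser-scanning cytometry.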

[7] = qHTS for Inhibitors of Ubiquitin-specific Protease USP2a Using CHOP2 as the Reporter: Cytotox Assay (AID 652170); note: nearly all actives have a fitted effect of over 70% in size; note: potency is the fitted concentration of half-maximal effect
How it was run: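 HCT116 human colon cancer cells, 600 per well in DMEM with 10% FBS, exposed to compounds for 72 hr at 37 deg C. ATP measured by CellTiter-Glo luminescence, normalized to DMSO cells and no-cell background.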

[8] = biological target: Ubiquitin carboxyl-terminal hydrolase 2 (Homo sapiens) (UniProt O75604); assay: qHTS for Inhibitors of Ubiquitin-specific Protease USP2a Using CHOP2 as the Reporter: K484 Substrate (AID 652173);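 note: cleavage of internally quenched K48 di-ubiquitin substrate measured as rising fluorescence over time; nearly all actives have a fitted effect of over 70% in size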; note: potency is the fitted concentration of half-maximal effect
Ubiquitin carboxyl-terminal hydrolase 2 (Homo sapiens), sequence (O75604 whole entry, looked up): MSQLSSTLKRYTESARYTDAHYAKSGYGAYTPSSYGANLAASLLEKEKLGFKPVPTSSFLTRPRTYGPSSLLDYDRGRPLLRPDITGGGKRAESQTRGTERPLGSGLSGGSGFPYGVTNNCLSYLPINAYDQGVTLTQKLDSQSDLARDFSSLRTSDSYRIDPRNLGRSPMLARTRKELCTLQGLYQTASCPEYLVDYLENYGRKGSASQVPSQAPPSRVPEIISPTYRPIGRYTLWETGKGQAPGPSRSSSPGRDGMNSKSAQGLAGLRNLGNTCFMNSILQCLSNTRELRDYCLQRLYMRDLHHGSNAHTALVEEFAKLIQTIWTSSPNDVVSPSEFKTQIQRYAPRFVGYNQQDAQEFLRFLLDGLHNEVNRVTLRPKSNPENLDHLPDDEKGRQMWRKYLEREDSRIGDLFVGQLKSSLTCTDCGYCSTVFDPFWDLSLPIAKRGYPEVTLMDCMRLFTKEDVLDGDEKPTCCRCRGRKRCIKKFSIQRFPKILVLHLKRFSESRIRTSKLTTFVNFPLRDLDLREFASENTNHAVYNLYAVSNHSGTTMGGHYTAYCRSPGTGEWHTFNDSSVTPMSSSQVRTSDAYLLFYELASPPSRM
How it was run: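 USP2 (dispensed at 5 nM) was pinned with compounds, then DiUb K48 internally quenched fluorescent substrate (dispensed at 100 nM) was added. The buffer was 20 mM Tris pH 8, 2 mM beta-mercaptoethanol and 0.05% CHAPS. Cleavage was read kinetically as rising fluorescence, Ex 525/Em 598.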

COc1ccc(CCNC[C@@H](O)c2ccc(O)cc2)cc1OC
Potency (CP192): inactive
Potency (CP266): inactive
Potency (CP268): inactive
Potency (CP269): inactive
Potency (CP329): inactive

NCCC(=O)NCCc1cnc[nH]1
Potency [1]: inactive

CN=C(N)NCCCC(N)C(=O)O (stereo unspecified)
Potency [1]: inactive
Potency (CP192): inactive
Potency (CP203): inactive
Potency (CP266): inactive
Potency (CP268): inactive
Potency (CP269): inactive
Potency (CP297): inactive
Potency (CP329): inactive
Potency (DIV14): inactive
Potency (DIV17): inactive
Potency (DIV30): inactive
Potency (PC26): inactive
Potency (W2): inactive

OC[C@H]1O[C@@H](n2cnc3c(NCCc4ccccc4)ncnc32)[C@H](O)[C@H]1O
Potency [2]: inactive

C[C@@H](Oc1cc(C(=O)Nc2ccc(C(=O)N3CCN(C)CC3)cc2)nnc1N)c1c(Cl)ccc(F)c1Cl
Potency [3]: 2.63 µM (active)
Potency [4]: 1.48 µM (active)
activity change, negative = inhibition ([5]; HiBiT): -32.5%

C[C@]12CCC(=O)C=C1CC[C@@H]1C2[C@@H](O)C[C@@]2(C)[C@H]1CC[C@]2(O)C(=O)CO (stereo partly specified)
Potency [1]: inactive
outcome [6]: inactive

Cc1c(C(=O)Nc2ccc(Oc3ccnc4[nH]cc(-c5ccccc5)c34)c(F)c2)c(=O)n(-c2ccc(F)cc2)n1C
Potency [4]: 1.86 µM (active)
activity change, negative = inhibition ([5]; Viability): -7.02%

NCCNC(=O)c1ccc(Cl)cc1
outcome [6]: inactive

NC(=O)c1cccc2c(NC(CN3CCC3)c3ccc(Cl)c(C(F)(F)F)c3)ncnc12 (stereo unspecified)
Potency [3]: 1.05 µM (active)
Potency [4]: 1.32 µM (active)
activity change, negative = inhibition ([5]; HiBiT): -0.923%

CCCc1cc(C(=O)N[C@H](Cc2ccc(-c3cccc(OC(F)(F)F)c3)nc2)C(=O)N[C@@H]2CCNC2)sc1C
Potency [3]: 6.61 µM (active)
Potency [4]: 5.9 µM (active)
Potency ([5]; Viability): 35.2 µM (active)

COc1cc(=O)n(C)c2c(OCC(O)C(C)(C)O)cccc12 (stereo unspecified)
Potency [2]: inactive
outcome [6]: inactive

CN1C(=O)CCC1c1cccnc1 (stereo unspecified)
Potency [2]: inactive
Potency [1]: inactive
outcome [6]: inactive
Potency (CP192): inactive
Potency (CP203): inactive
Potency (CP266): inactive
Potency (CP268): inactive
Potency (CP269): inactive
Potency (CP297): inactive
Potency (CP329): inactive
Potency (DIV14): inactive
Potency (DIV17): inactive
Potency (DIV30): inactive
Potency (PC26): inactive
Potency (W2): inactive

O=C1NC(=O)[C@@H](c2c[nH]c3ccccc23)[C@H]1c1cn2c3c(cccc13)CCC2
Potency [3]: 1.18 µM (active)
Potency [4]: 0.934 µM (active)
activity change, negative = inhibition ([5]; Viability): -10.9%

CN1C[C@H](C(=O)N[C@]2(C)O[C@@]3(O)C4CCCN4C(=O)[C@H](Cc4ccccc4)N3C2=O)C[C@@H]2c3cccc4[nH]cc(c34)C[C@H]21 (stereo partly specified)
outcome [6]: inactive

COc1cc2c(cc1OC)C(c1ccccc1)CN(C)CC2 (stereo unspecified)
Potency [1]: inactive
Potency (CP203): inactive
Potency (CP266): inactive
Potency (DIV30): inactive
Potency (PC26): inactive

CC(C)(C)[C@]1(O)CCN2CC3c4ccccc4CCc4cccc(c43)[C@@H]2C1 (stereo partly specified)
Potency (CP329): inactive
Potency (DIV14): 10.7 µM (active)
Potency (DIV17): 15.1 µM (active)
Potency (W2): 5.36 µM (active)

COC(=O)c1c(-c2cc(OC)c(OC)c(OC)c2)c2ccc(OCc3ccccn3)cc2c(=O)n1-c1ccc(N)cc1
Potency [2]: 0.398 µM (active)

CC(C)C[C@H]1C(=O)N2CCCC2[C@]2(O)O[C@](NC(=O)[C@@H]3C=C4c5cccc6[nH]c(Br)c(c56)C[C@H]4N(C)C3)(C(C)C)C(=O)N12 (stereo partly specified)
Potency (CP192): 16.9 µM (active)
Potency (CP203): 9.53 µM (active)
Potency (CP268): 12 µM (active)
Potency (CP269): 10.7 µM (active)
Potency (CP297): 10.7 µM (active)
Potency (DIV14): 3.38 µM (active)
Potency (DIV17): 3.79 µM (active)
Potency (DIV30): 5.36 µM (active)
Potency (PC26): 5.36 µM (active)
Potency (W2): 1.69 µM (active)

CCCC(=O)NCCc1c2n(c3ccc(OC)cc13)Cc1ccccc1-2
Potency [2]: 2.51 µM (active)

NS(=O)(=O)c1ccc(Nc2nc(-c3ccccc3)cs2)cc1
Potency [7]: inactive
Potency [8]: 21.7 µM (active)

N#Cc1ccc(NS(=O)(=O)c2ccc(NC(=O)Cc3ccc(Cl)c(Cl)c3)cc2)cc1
Potency [8]: 7.69 µM (active)

O=[S+]([O-])(NCc1nccs1)c1ccc(Nc2nc(-c3ccccc3)cs2)cc1
Potency [7]: inactive
Potency [8]: inactive

O=C(Nc1nc(-c2ccccc2)cs1)c1ccncc1NS(=O)(=O)c1cccc2cccnc12
Potency [7]: inactive
Potency [8]: 7.69 µM (active)

Cc1ccc(S(=O)(=O)Nc2cc3c(cc2C(=O)Nc2nc(-c4ccccc4)cs2)OCO3)cc1
Potency [7]: 16.6 µM (active)

N#Cc1ccc(NS(=O)(=O)c2ccc(NC(=O)Cc3ccc(F)c(Cl)c3)cc2)cc1
Potency [8]: 24.3 µM (active)

Cc1ccc(S(=O)(=O)Nc2ccc(Br)cc2C(=O)Nc2nc(-c3ccccc3)cs2)cc1
Potency [7]: 4.69 µM (active)
